APE1 inh-1: qHTS Assay for Inhibitors of the Human Apurinic/apyrimidinic Endonuclease 1 (APE1); DNA repair nuclease/redox regulator APEX1 (Homo sapiens), P27695; 0.35% of 350,000 active; Potency, µM (top dose mostly 65.8 µM), for the others: at the top dose activity change, negative = inhibition, most hits filed as inhibitors; AID 2517, 2012; recombinant APE1, TAMRA/BHQ-2 abasic DNA cleavage fluorescence;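 note: plate controls were vehicle for no effect and reference inhibitor for full effect; nearly all actives have a fitted effect of over 55% in size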
Target sequence (P27695 whole entry, looked up): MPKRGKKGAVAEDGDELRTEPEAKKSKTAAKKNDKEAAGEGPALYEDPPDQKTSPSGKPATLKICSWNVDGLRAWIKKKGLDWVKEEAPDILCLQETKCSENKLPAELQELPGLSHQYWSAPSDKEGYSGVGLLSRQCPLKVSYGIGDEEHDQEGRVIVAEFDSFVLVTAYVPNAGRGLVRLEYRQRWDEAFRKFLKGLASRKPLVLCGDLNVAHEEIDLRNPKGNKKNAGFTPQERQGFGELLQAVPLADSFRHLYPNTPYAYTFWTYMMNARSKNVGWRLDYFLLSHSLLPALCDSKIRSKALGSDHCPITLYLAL
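Kinetic fluorescence read (525 ex/598 em nm, three reads 60 s apart) of AP-site incision; signal = third minus first read. Enzyme 0.75 nM, dual-labelled THF duplex 50 nM, compound preincubation 15 min RT.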
RECQ1 inh-1: qHTS Assay for Inhibitors of RecQ-Like Dna Helicase 1 (RECQ1); ATP-dependent DNA helicase Q1 (Homo sapiens), P46063; RECQ1 DNA unwinding, red fluorescence kinetic read; Potency, µM (highest dose often 57.3 µM), for the others: at the highest dose activity, negative = inhibition, hits mostly inhibitors; 0.54% of 240,000 active; AID 2549, 2010;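 note: plate controls were vehicle for no effect and no enzyme for full effect; nearly all actives have a fitted effect of over 30% in size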
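RECQ1T1 50 nM; forked duplex (20 bp + 30-nt ss tails) 200 nM, ATP 2 mM final; pH 8.0, 2 mM MgCl2, 2.5 ug/ml poly(dI-dC); 15 min compound preincubation; discontinuous kinetic read over 2 h at RT.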
TexasRed fluor: Total Fluorescence Counterscreen for Inhibitors of the Interaction of Thyroid Hormone Receptor and Steroid Receptor Coregulator 2; AID 1479, 2009; TRb/SRC2 Texas Red total fluorescence interference; 0.29% of 280,000 active; Potency, µM (doses to about 106 µM), inactives show at the top dose fluorescence change, negative = quenching; active = well fitted curve in either direction with a large enough effect; inconclusive = small, poorly fitted or top-dose-only effect
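Human TRβ ligand-binding domain (0.6 uM) and Texas Red SRC2 peptide (20 nM) in Tris buffer with 1 uM T3 and 5% DMSO were incubated with pinned compound for 5 hr at ambient temperature. Total fluorescence was computed as S + 2P (555/632 nm).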
GoLoco inh red: qHTS Assay for Inhibitors of RGS12 GoLoco Motif Activity (Red Fluorophore). Potency, µM (top dose mostly 61.6 µM), inactives show top-dose activity, negative = inhibition, hits mostly inhibitors. Guanine nucleotide-binding protein G(i) subunit alpha-1 (Homo sapiens), P63096. Gai1:RGS12 GoLoco peptide FP, rhodamine, 10 min. 0.44% of 230,000 active; active = well fitted inhibition curve with a large enough effect, not every such curve was filed as active; inactive = no such curve, though single readings can be large or run the other way; note: nearly all actives have a fitted effect of over 30% in size
Target sequence (P63096 whole entry, looked up): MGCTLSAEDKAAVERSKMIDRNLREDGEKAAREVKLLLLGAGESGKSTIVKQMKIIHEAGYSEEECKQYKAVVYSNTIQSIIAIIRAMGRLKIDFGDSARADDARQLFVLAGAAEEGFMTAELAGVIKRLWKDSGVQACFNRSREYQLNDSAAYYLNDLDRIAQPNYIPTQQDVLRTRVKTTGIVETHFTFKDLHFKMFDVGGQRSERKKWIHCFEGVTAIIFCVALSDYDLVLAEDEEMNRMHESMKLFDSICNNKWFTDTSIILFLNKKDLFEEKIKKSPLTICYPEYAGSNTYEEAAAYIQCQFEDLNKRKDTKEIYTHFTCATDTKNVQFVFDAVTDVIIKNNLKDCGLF
BLM inh: qHTS Assay for Inhibitors of Bloom's syndrome helicase (BLM); Potency, µM (titrated, usually from 56.1 µM), inactives show at the top dose activity change, negative = inhibition, most hits filed as inhibitors; RecQ-like DNA helicase BLM (Homo sapiens), P54132; 0.2% of 350,000 active; recombinant BLM DNA unwinding, fluorescence dequenching;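 note: plate controls were vehicle for no effect and no enzyme for full effect; nearly all actives have a fitted effect of over 35% in size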
TRb SRC2 PPI: qHTS for Inhibitors of the Interaction of Thyroid Hormone Receptor and Steroid Receptor Coregulator 2; Thyroid hormone receptor beta (Homo sapiens), P10828; TRbeta-SRC2 peptide binding, fluorescence polarization; receptor liganded with 1 µM T3; Potency, µM (series often up to 106 µM), for inactives: at the highest dose activity change, negative = inhibition, hits mostly inhibitors; 0.065% of 280,000 active;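 note: plate controls were bound peptide for no effect and peptide without receptor for full effect; nearly all actives have a fitted effect of over 50% in size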
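Quantitative HTS by FP: 0.6 uM TRb LBD, 20 nM labeled SRC2 20-mer, 1 uM T3, 5% DMSO; 5 hr ambient incubation; % activity per concentration and potencies from concentration series.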
DNA dye displace: Counterscreen for APE1 Inhibitors: Fluorescent Dye Displacement Assay; shares compounds with APE1 inh-1; DNA fluorescent dye displacement counterscreen, fluorescence; Potency, µM (titrated, usually from 28.5 µM), inactives show at the top dose activity change, negative = inhibition, hits mostly inhibitors; 7% of 480 active; AID 2564, 2010;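 note: loss of thiazole orange fluorescence as the dye is displaced from duplex DNA; 0% = ThO with dsDNA and no compound and -100% = ThO without dsDNA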
EndoIV counter: Counterscreen for APE1 Inhibitors: qHTS Assay for Inhibitors of Endonuclease IV; shares compounds with APE1 inh-1; E. coli Endo IV, fluorogenic AP-site DNA cleavage; Potency, µM (top dose mostly 27.1 µM), for the others: top-dose activity change, negative = inhibition, actives largely listed as inhibitors; 4% of 560 active;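 note: plate controls were uninhibited enzyme wells for no effect and no enzyme buffer wells for full effect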
APE1 inh-2: Confirmation qHTS Assay for Inhibitors of the Human Apurinic/apyrimidinic Endonuclease 1 (APE1). shares compounds with APE1 inh-1. 44% of 750 active. purified APE1, fluorogenic abasic-site DNA cleavage. Potency, µM (series often up to 57.1 µM), for the others: at the highest dose activity change, negative = inhibition, usual class: inhibitors. AID 2572, 2010; note: nearly all actives have a fitted effect of over 30% in size
APE1 FP: qHTS FP-Based Assay for Inhibitors of the Human Apurinic/apyrimidinic Endonuclease 1 (APE1). shares compounds with APE1 inh-1. APE1 binding to TAMRA-labelled double-stranded DNA, fluorescence polarization displacement. Potency, µM (top dose mostly 28.5 µM), for inactives: at the highest dose activity, negative = inhibition, most hits filed as inhibitors. 7% of 480 active. AID 2573, 2010
RECQ1 conf: Confirmation qHTS Assay for Inhibitors of RecQ-Like Dna Helicase 1 (RECQ1); shares compounds with RECQ1 inh-1; RECQ1 helicase DNA unwinding, fluorescence; Potency, µM (series often up to 229 µM), for inactives: top-dose activity change, negative = inhibition, most hits filed as inhibitors; 28% of 610 active; AID 2708, 2010; note: nearly all actives have a fitted effect of over 45% in size
RECQ1 ADP FP: Counterscreen for RECQ1 Inhibitors: ADP Fluorescence Polarization Displacement Assay | ADP fluorescence polarization displacement counterscreen | 27% of 530 active | AID 2711, 2010 | Potency, µM (titrated, usually from 228 µM), without a hit: top-dose activity change, negative = inhibition, most hits filed as inhibitors | shares compounds with RECQ1 inh-1; note: nearly all actives have a fitted effect of over 45% in size
RECQ1 inh-2: Confirmation qHTS Assay for Inhibitors of RecQ-Like Dna Helicase 1 (RECQ1) - Round 2 Cherry Picks; shares compounds with RECQ1 inh-1; recombinant RECQ1 DNA unwinding, red fluorescence; Potency, µM (titrated, usually from 119 µM), for inactives: top-dose activity, negative = inhibition, actives largely listed as inhibitors; 15% of 1,100 active; note: nearly all actives have a fitted effect of over 50% in size
Starred values were filed as active, the others as inactive; i = inactive; ? = inconclusive; / = no result shown; ! = a repeat was not active; [ ] = remark or other dose. Compounds with a hit are over-represented: about 0.9% of the library has one in this group of screens. Unless noted, calls come from the whole dose curve; as a rule, active = well fitted curve in the direction sought with a large enough effect; inconclusive = small, poorly fitted or top-dose-only effect, or another doubt; inactive = no such curve, though single readings can be large; an effect the other way counts as inactive or inconclusive. Unless noted, % is set by controls: 0 for no effect and ±100 for the full control effect; potency is the fitted concentration of half-maximal effect.

SMILES	APE1 inh-1	RECQ1 inh-1	TexasRed fluor	GoLoco inh red	BLM inh	TRb SRC2 PPI	DNA dye displace	EndoIV counter	APE1 inh-2	APE1 FP	RECQ1 conf	others
CC(C)(C)C(=O)[C@@H]1[C@@H]2C(=O)N(Cc3ccccc3)C(=O)[C@@H]2[C@H]2c3ccccc3C=CN12	?	-23.5%	2.9%	43.5%	-12.2%	4.3%	/	/	-14.2%	/	/
COCCN(C(=O)c1cc2c(s1)CCC2)c1c(N)n(CC(C)C)c(=O)[nH]c1=O	-6.9%	/	/	/	/	/	/	/	/	/	/
O=C(Nc1cccc(Cl)c1)C1CCCN(c2nn3cc(-c4ccc(F)cc4)nc3s2)C1 (stereo unspecified)	/	/	-1.0%	/	-10.0%	1.7%	/	/	/	/	/
CN(C)c1ncc2nc(-c3ccccc3)c(=O)n(Cc3ccc(F)cc3)c2n1	-3.4%	-10.3%	/	9.7%	-3.1%	/	/	/	/	/	/
O=c1cc(O)cc(/C=C/c2ccc(O)c(O)c2)o1	0.708µM*	0.794µM*	-11.0%	-5.3%	/	2.7%	/	3.3%[57.1 µM]	-18.0%	/	10.5%	RECQ1 ADP FP=?
Cn1c(SCC(=O)N/N=C/C=C/c2ccco2)nc2ccccc21	10µM*	17.8µM*	-11.3%	8.3%	1.5%	-0.9%	?	-8.3%	?	0.3%	?
CCn1c(C(=O)N2CCC(C(=O)NCCCSC3CCCCC3)CC2)cc2sccc21	-9.2%	-6.8%	-0.6%	42.5%	-4.7%	12.5%	/	/	/	/	/
NC[C@H](O)c1ccc(O)c(O)c1	0.891µM*!	1.41µM*	-5.0%	11.8%	3.55µM*	-4.2%	-6.2%[57.1 µM]	9.7%[57.1 µM]	0.794µM*	?	25.1µM*!	RECQ1 ADP FP=10µM*!
Oc1ccccc1Oc1c(F)c(F)nc(N2CCCC2)c1F	?	-25.3%	-1.9%	2.1%	-23.4%	-3.9%	-9.0%	-1.2%	?	-5.7%	/
O=C(NCCCN1CCCCC1)c1sc2ncccc2c1-n1cccc1	/	/	-6.7%	/	-9.1%	5.8%	/	/	/	/	/
O=C(Nc1nccs1)c1cn(-c2ccccc2)nc1-c1ccncc1	7.0%	-12.2%	-1.8%	13.1%	-15.0%	9.5%	/	/	-17.1%	/	/
O=[N+]([O-])c1ccc(/C=C/C2=NN(c3ccccc3)C(c3ccco3)C2)o1 (stereo unspecified)	?	?	20.3%	198.2%	-22.2%	?	21.3%	?	14.1µM*	-85.9%	/	RECQ1 inh-2=7.94µM*
Cc1nc(N)sc1-c1csc(Nc2ncccn2)n1	?	-5.1%	?	7.3%	-20.4%	6.7%	/	/	?	/	/
O=C1/C(=C/c2ccco2)SC(=S)N1CC1CCCO1 (stereo unspecified)	10µM*	22.4µM*	1.6%	75.4%	-27.3%	-7.2%	-7.4%	-2.7%	7.94µM*	-12.3%	/
Cc1ccc(/C=c2\sc3nc(-c4ccccc4Br)nn3c2=O)o1	12.6µM*	?	-13.3%	89.5%	-20.6%	2.0%	?	8.0%	-26.4%[24.4 µM]	13.7%	/	RECQ1 inh-2=32.4%
O=C(CN1CCN(c2ccc(F)cc2)CC1)Nc1ccc2c(c1)OCCO2	-8.1%	/	/	/	1.9%	/	/	/	/	/	/
CC(=O)Nc1cc(-c2nn3c(C)nnc3s2)ccc1C	3.1%	4.6%	4.0%	1.5%	2.9%	3.9%	/	/	/	/	/
Cc1ccc(NC(=O)CN2C(=O)S/C(=C/c3ccc(-c4cc(C(=O)O)ccc4C)o3)C2=O)cc1C	?	14.1µM*	-4.7%	13.1%	?	4.0%	149.2%	-3.5%	7.08µM*	10µM*	22.4µM*	RECQ1 ADP FP=?;RECQ1 inh-2=?
COc1c(O)cc2c(c1O)C1OC(CO)C(O)C(O)C1OC2=O (stereo unspecified)	0.2%	/	/	/	/	/	/	/	/	/	/
